Compounds with a hit are over-represented: about 1.1% of the library has one in this group of screens.
TRPV1 PAM: HTS Assay for Compounds that Act as Potentiators of the Vanilloid Receptor 1; Transient receptor potential cation channel subfamily V member 1 (Homo sapiens), Q8NER1; TRPV1-expressing cells, Fluo-8 calcium influx, capsaicin EC20 potentiation; potentiation, % at 8.33 µM; 320,000 compounds, 0.02% hits; in the data active = potentiation above about 80%; inconclusive = between about 30% and that limit; also: 0% is about no effect
Target sequence (Q8NER1 whole entry, looked up): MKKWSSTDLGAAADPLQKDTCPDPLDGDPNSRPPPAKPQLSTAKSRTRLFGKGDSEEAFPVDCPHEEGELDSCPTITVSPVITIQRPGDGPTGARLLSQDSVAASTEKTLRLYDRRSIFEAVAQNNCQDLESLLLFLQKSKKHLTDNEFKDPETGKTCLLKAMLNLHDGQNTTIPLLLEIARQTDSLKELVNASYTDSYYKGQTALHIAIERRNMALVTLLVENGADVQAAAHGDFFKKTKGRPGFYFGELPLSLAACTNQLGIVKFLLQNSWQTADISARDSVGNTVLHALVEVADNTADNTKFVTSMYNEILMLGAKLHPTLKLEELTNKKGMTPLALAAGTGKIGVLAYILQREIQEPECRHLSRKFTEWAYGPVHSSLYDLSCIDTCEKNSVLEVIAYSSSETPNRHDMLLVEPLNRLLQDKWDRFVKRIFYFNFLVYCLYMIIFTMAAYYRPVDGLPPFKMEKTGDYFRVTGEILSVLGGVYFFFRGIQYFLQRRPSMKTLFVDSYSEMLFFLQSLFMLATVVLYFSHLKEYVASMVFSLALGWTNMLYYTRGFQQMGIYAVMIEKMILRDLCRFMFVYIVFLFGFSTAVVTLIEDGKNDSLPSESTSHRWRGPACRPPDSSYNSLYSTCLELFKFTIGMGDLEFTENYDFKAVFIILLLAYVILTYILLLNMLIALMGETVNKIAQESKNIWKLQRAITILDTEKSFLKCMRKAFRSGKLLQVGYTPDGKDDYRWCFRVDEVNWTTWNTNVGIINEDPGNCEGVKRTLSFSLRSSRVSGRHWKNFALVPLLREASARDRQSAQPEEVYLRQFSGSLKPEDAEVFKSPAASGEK
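Cells expressing TRPV1 were dye-loaded with Fluo-8 and read kinetically: 10 s baseline, 3 min after compound (agonist portion), then 2 min after EC20 capsaicin (allosteric enhancer portion). Calcium-bound dye fluorescence at 480/520 nm.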
gsp agonist: qHTS for Agonist of gsp, the Etiologic Mutation Responsible for Fibrous Dysplasia/McCune-Albright Syndrome: qHTS | 340,000 compounds, 0.13% hits | Potency, µM (titrated, usually from 76.9 µM), for the others: at the top dose activation (cAMP increase), hits mostly activators | gsp mutant cells, cAMP HTRF, 30 min; active = well fitted activation curve with a large enough effect; inconclusive = small, poorly fitted or top-dose-only effect, or another doubt; inactive = no such curve, though single readings can be large or run the other way; cell line not stated here;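 also: phosphodiesterase inhibitor Ro 20-1724 added with compounds to block cAMP breakdown; potency is read from the fitted curve at half-maximal effect; nearly all actives have a fitted effect of over 60% in size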
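Cells in DMEM/10% FBS with G418 were pretreated with compounds in DMSO plus […] (300 uM stock) for 30 min at 37C. cAMP was measured by HTRF (cAMP-d2 plus anti-cAMP antibody-K) after 30 min at room temperature.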
gsp antagonist: qHTS for Antagonists of gsp, the Etiologic Mutation Responsible for Fibrous Dysplasia/McCune-Albright Syndrome: qHTS. gsp-mutant cells, cAMP HTRF, 30 min. Potency, µM (series often up to 76.9 µM), for inactives: at the highest dose activity change, negative = inhibition, actives largely listed as inhibitors. 340,000 compounds, 0.4% hits. AID 624288, 2012; calls by dose curve; cell line not stated here;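 also: intracellular cAMP measured with PDE inhibitor Ro 20-1724 present during compound exposure; potency is read from the fitted curve at half-maximal effect; % is scaled to controls: 0 for no effect and ±100 for the full control effect; nearly all actives have a fitted effect of over 65% in size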
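Measurement of cellular cAMP by homogeneous time-resolved fluorescence following a 30 min compound exposure at 37C. The PDE inhibitor […] was present throughout; the assay buffer was DPBS with 0.05% BSA and 0.005% Tween 20.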
RXFP1 ag: qHTS Assay for Agonists of the Relaxin Receptor RXFP1. Potency, µM (highest dose often 57.5 µM), without a hit: at the highest dose activation, usual class: activators. Relaxin receptor 1 (Homo sapiens), Q9HBX9. HEK293T-RXFP1 cAMP TR-FRET, 30 min; response scale: percent of porcine relaxin response, buffer zero. AID 2676, 2010. 370,000 compounds, 0.3% hits; active = well fitted activation curve with a large enough effect; inconclusive = small, poorly fitted or top-dose-only effect; also: potency is read from the fitted curve at half-maximal effect; % is scaled to controls: 0 for no effect and ±100 for the full control effect; nearly all actives have a fitted effect of over 60% in size
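HEK293T cells stably expressing RXFP1 were pretreated with the PDE4 inhibitor Ro 20174, exposed to compounds for 30 min at 37C, lysed, and cAMP was read by TR-FRET. Data normalized to buffer (basal) and 29 nM porcine relaxin (100%).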
TRPV1 agonist: HTS Assay for Compounds that Act as Agonists of the Vanilloid Receptor 1 | AID 540275, 2011 | 320,000 compounds, 0.19% hits | activation, % at 8.33 µM | TRPV1-expressing cells, Fluo-8 calcium influx, agonist mode; in the data active = activation above about 80%; inconclusive = between about 30% and that limit; also: 0% is about no effect
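Cells expressing TRPV1 were dye-loaded with Fluo-8 and read kinetically: 10 s baseline, 3 min after compound (agonist portion), then 2 min after EC20 capsaicin (allosteric enhancer portion). Calcium-bound dye fluorescence at 480/520 nm.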
RXFP1 antag: qHTS Assay for Antagonists of the Relaxin Receptor RXFP1. Relaxin receptor 1 (Homo sapiens), Q9HBX9. HEK293-RXFP1, relaxin-stimulated cAMP HTRF, 30 min; stronger effect = lower value. activity change, negative = inhibition, % at 57.5 µM. 350,000 compounds, 0.59% hits;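 active = activity change of -60% or lower, but not beyond a set lower limit; inconclusive = change between -60% and -40%, or beyond the set limit; inactive = change above -40%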; also: % is scaled to controls: 0 for no effect and ±100 for the full control effect
Numbers without * were called inactive; ? = inconclusive; . = no result given; [ ] = remark or other dose.

SMILES	TRPV1 PAM	gsp agonist	gsp antagonist	RXFP1 ag	TRPV1 agonist	RXFP1 antag
CSc1ccc(/C=N/NC(=O)C[n+]2ccccc2)cc1	-1	20µM*	4%	0%	-3	6
Cc1cccc(OCC(O)CNC(C)(C)C)c1C (stereo not given)	.	.	.	.	.	11
O=C(Nc1ccc(-c2nc3cc(Cl)ccc3c(=O)o2)cc1)c1ccco1	-3	7%[15.4 µM]	13%	1%	0	-66*
CCCCC(O)(c1ccc(F)cc1)C(CN1CCOCC1)c1ccc(Cl)cc1 (stereo not given)	-18	-25%	-8%	1%	?	-77*
CCOC(=O)c1ccc(Nc2nnc(C)c3ccccc23)cc1	-10	44%[15.4 µM]	-6%	?	86*	11
CCOc1cc(CNc2ccc(N(C)C)cc2)cc(Br)c1OCC(=O)NC(C)(C)C	-14	-41%	?	0%	?	-109*
CCc1sc(C(C2C(=O)CC(C)(C)CC2=O)C2C(=O)CC(C)(C)CC2=O)cc1[N+](=O)[O-]	7	4%[15.4 µM]	?	-4%	0	-98*
CCOc1ccccc1OCC(=O)OCC(=O)c1c(N)n(CC(C)C)c(=O)n(C)c1=O	14	-2%	35µM*	3%	1	-16
O=C(CSc1ccc(Cl)cc1)N1CCC(c2nc3ccccc3s2)CC1	-8	-18%	32µM*	-3%	?	-11
CC(C)(C)c1ccc(NC(=S)NCc2cccnc2)cc1	-31	-5%	-3%	-4%	86*	8
CC(C)NC(=O)COC(=O)c1ccc(S(=O)(=O)N2CCCC2)cc1	1	7%	-3%	2%	5	-98*
O=C(Cc1ccccc1)NNc1c2ccccc2nc2ccccc12	7	19%	-17%	-3%	?	-7
Cc1coc2c(C)c3oc(=O)c(CCC(=O)N4CCCCC4)c(C)c3cc12	.	.	.	1%	.	6
N#Cc1c(C(F)(F)F)cc(-c2ccc(Cl)cc2)[nH]c1=O	8	24%	35µM*	4%	3	-10
Cc1ccc(C(C)C)c(OCC(=O)N2CCC(c3nc4ccccc4o3)CC2)c1	.	.	.	2%	.	-98*
Cc1ccc(OCC(=O)N/N=C\c2cccs2)c([N+](=O)[O-])c1	?	6%[15.4 µM]	-10%	0%	-5	-12
O=C(N/N=C/c1cccnc1)c1ccc2c(c1)OCO2	-36	?	20%	1%	90*	-11
Cc1cccc(C(=O)NC(=O)Nc2ccc(-c3cc(C(F)(F)F)nn3-c3ccccc3)cc2)c1	.	.	.	3%	.	-4
CN(CC(=O)Nc1ccc(F)cc1)C(=O)COC(=O)Cc1c(F)cccc1Cl	-7	-34%[15.4 µM]	3%	1%	16	16
O=S(=O)(c1ccc(=S)[nH]c1)N1CCN(Cc2ccccc2)CC1	.	-1%[15.4 µM]	5%	.	.	-66*
CS(=O)(=O)Oc1ccc(Br)c2cccnc12	23	20%	11%	0%	-5	-1
COC(=O)C1=C(C)NC(=S)NC1c1ccc(OCC(=O)N2CCCCC2)c(OC)c1 (stereo not given)	-4	-4%[15.4 µM]	4%	1%	1	-1
Cc1ccc(OCC(=O)N/N=C/C=C/c2ccco2)c(Br)c1	17	-17%	-1%	0%	3	-76*
Cc1cc(C)nc(N/N=C/c2ccccc2)n1	-9	11%	0%	1%	-2	-1
COc1ccc([C@H]2CC(=O)C=C(c3ccc(OC(F)(F)F)cc3)C2)cc1	-10	-24%	-2%	1%	10	.
SMILES	TRPV1 PAM	gsp agonist	gsp antagonist	RXFP1 ag	TRPV1 agonist	RXFP1 antag
Cc1cccc(-c2nc3nc(C)cc(NC(C)c4ccccc4)n3n2)c1 (stereo not given)	.	.	.	3%	.	.
Cc1ccc(N(Cc2cccs2)C(=O)c2ccc(Br)o2)cc1	.	.	.	0%	.	-85*
C=CC(=O)N1C/C(=C/c2ccc(F)cc2)C(=O)/C(=C\c2ccc(F)cc2)C1	.	10%	5%	.	.	-80*
Cc1cccc(Nc2nnc(SCC(=O)NCC3CCCO3)s2)c1C (stereo not given)	.	-19%	5%	.	.	-6
Cc1cc(NC(=O)c2cccs2)cc(-c2nc3cc(Cl)ccc3o2)c1O	.	.	.	2%	.	.
Cc1cccc(CCNC(=O)COc2cc(=O)n(C)c3ccccc23)c1	13	0%[15.4 µM]	32µM*	0%	-3	-18
COc1cc2[nH]c(C(=O)N3CC(C)OC(C)C3)cc2c(OC)c1OC (stereo not given)	3	-33%	-5%	3%	1	-5
Cc1cccc(N2C(=O)c3cccc4c(N)ccc(c34)C2=O)c1	15	?	-12%	1%	148*	-13
O=c1c2ccccc2nc(COc2ccccc2)n1/N=C/c1ccc(O)cc1O	-3	12%	?	5%	11	-71*
Cc1ccc(C2=CC(C)(c3ccc(C)cc3)Nc3nc(C(F)(F)F)nn32)cc1 (stereo not given)	2	6%[15.4 µM]	12%	0%	2	-67*
COc1ccc(CNC(=O)C(=O)NCC(c2cccs2)S(=O)(=O)c2cccs2)cc1 (stereo not given)	.	.	.	2%	.	.
CC(C)(C)C(Cn1ccnc1)NC(=O)c1ccc2nc(C3CC3)oc2c1 (stereo not given)	6	9%[15.4 µM]	2%	2%	0	-5
O=C1CC(=Nc2ccccc2)NN1c1ccccc1	-8	-26%	50µM*	0%	6	-7
COc1cc(OC)cc(C2=NC3(CCC(C)CC3)NC2=S)c1 (stereo not given)	6	-17%[15.4 µM]	-11%	1%	2	-108*
CN(C)S(=O)(=O)Oc1cccc(C(=O)Nc2ccc(Cl)c(Cl)c2)c1	-33	4%	?	0%	-6	-6
Cc1ccc2c(C)c(C(=O)Nc3cccnc3)oc2c1	-2	-21%	5%	1%	-4	-25
O=C1C(=O)N(CCCN2CCOCC2)C(c2ccc(F)cc2)/C1=C(\O)c1ccc2c(c1)OCCO2 (stereo not given)	3	32µM*	39%	?	2	14
CC(C)CC(=O)Nc1nc2nc(-c3ccccc3)cc(=O)n2[nH]1	.	.	.	3%	.	-9

From PubChem
